In the supplement of paper PMC9399229:
Counter-ions that a name gives are not always drawn. In all, about 1,900 compounds were measured (“relative cell viability (CellTiter-Glo), compound plus cabozantinib, relative to the cabozantinib arm (arm median 1.05; reference not stated)”: median about 1.1, lowest 2% from about 0.15 on). Many of the other results were omitted from the sample, so the lowest values are more common in it than they were.

Each compound was assayed on Hep3B (assay: relative cell viability (CellTiter-Glo), compound plus cabozantinib, relative to the cabozantinib arm (arm median 1.05; reference not stated) (fraction); higher = more viable cells (less growth inhibition)). Conditions: cabozantinib 2 µM; 4 days.

Row | SMILES | relative cell viability
1 | CCc1c(C(=O)C(N)=O)c2c(OCC(=O)O)cccc2n1Cc1ccccc1 | 1.05
2 | CN1[C@@H]2CC[C@H]1C[C@@H](OC(=O)[C@H](CO)c1ccccc1)C2 [Hyoscyamine] | 1.1
3 | Cc1ccc(-n2nccn2)c(C(=O)N2CCN(c3nc4cc(Cl)ccc4o3)CC[C@H]2C)c1 [Suvorexant (MK-4305)] | 0.987
4 | CN(C)Cc1c[nH]c2ccccc12 [Gramine] | 1.06
5 | CN(C)CCc1ccc(O)cc1 [Hordenine] | 1.11
6 | [O-][n+]1ccccc1[S-].[O-][n+]1ccccc1[S-].[Zn+2] [Zinc Pyrithione] | 0.0184
7 | CC(=O)O[C@H]1C[C@@H]2CC[C@@H]3[C@H](CC[C@@]4(C)[C@H]3C[C@H]([N+]3(C)CCCCC3)[C@@H]4OC(C)=O)[C@@]2(C)C[C@@H]1[N+]1(C)CCCCC1 [Pancuronium dibromide] | 1.06
8 | Cc1cc2c(C(C)C)c(O)c(O)c(C=O)c2c(O)c1-c1c(C)cc2c(C(C)C)c(O)c(O)c(C=O)c2c1O [Gossypol] | 1.15
9 | C[C@H]1CCC/C=C/[C@@H]2C[C@H](O)C[C@H]2[C@H](O)/C=C/C(=O)O1 [Brefeldin A] | 0.105
10 | CC1(C)CC(O)CC(C)(C)N1[O] [Tempol] | 1.03
11 | C#C[C@]1(O)C=C[C@H]2[C@@H]3CCC4=CC(=O)CC[C@@H]4[C@H]3CC[C@@]21CC [Gestodene] | 0.965
12 | O=C(NCC1CCOCC1)c1cnc(Nc2ccc(Cl)cc2Cl)nc1C(F)(F)F | 1.02
13 | c1ccc2c(c1)Nc1ccccc1S2 [Phenothiazine] | 1.17
14 | CCC1=C[C@H]2CN3CCc4c([nH]c5ccccc45)[C@](C(=O)OC)(C2)[C@H]13 [Catharanthine] | 1.06
15 | NCC(=O)O.[C-]#[O+].[C-]#[O+].[C-]#[O+].[Cl][Ru] | 0.978
16 | C[C@@H]1O[C@@H](O[C@H]2C[C@@H](O)[C@]3(CO)[C@H]4[C@H](O)C[C@]5(C)[C@@H](C6=CC(=O)OC6)CC[C@]5(O)[C@@H]4CC[C@]3(O)C2)[C@H](O)[C@H](O)[C@H]1O [Ouabain] | 0.105
17 | Cc1sc2c(c1C)C(c1ccc(Cl)cc1)=N[C@@H](CC(=O)Nc1ccc(O)cc1)c1nnc(C)n1-2 | 0.454
18 | CCC1(c2cccc(O)c2)CCCCN(C)C1 (stereo not given) [Meptazinol HCl] | 1.13
19 | CC(=O)Nc1ccc(Cc2ccc(NC(C)=O)cc2)cc1 | 1.07
20 | CC(C)=CCC[C@]1(C)C=Cc2c(O)c3c(c(CC=C(C)C)c2O1)O[C@]12C(=C[C@@H]4C[C@H]1C(C)(C)O[C@@]2(C/C=C(/C)C(=O)O)C4=O)C3=O [Gambogic Acid] | 0.118
